Assay outcomes (PubChem)
SMN2 splice up – SMN2 splice variant enhancement. HEK293 SMN2-luciferase splicing reporter, luminescence, 30-36 h. Potency, µM (highest dose often 46.1 µM), usual class: activators. 210,000 compounds, 2.8% hits. AID 1458; further: nearly all actives have a fitted effect of over 55% in size
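qHTS luciferase splicing reporter: luminescence rises when SMN2 exon 7 is included in transfected HEK293 cells. Compound exposure lasted 30-36 h at 37C, with 4.5 mM final sodium butyrate as control, followed by a ONE-Glo read.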
FLuc modulator – inhibits or activates purified firefly luciferase, miR-21 counter-screen; Potency, µM (highest dose often 57.5 µM), most hits filed as inhibitors; P08659; purified FLuc, Km substrates, luminescence inhibition; 360,000 compounds, 6.9% hits; AID 588342; further: nearly all actives have a fitted effect of over 55% in size
Target sequence (P08659 whole entry, looked up): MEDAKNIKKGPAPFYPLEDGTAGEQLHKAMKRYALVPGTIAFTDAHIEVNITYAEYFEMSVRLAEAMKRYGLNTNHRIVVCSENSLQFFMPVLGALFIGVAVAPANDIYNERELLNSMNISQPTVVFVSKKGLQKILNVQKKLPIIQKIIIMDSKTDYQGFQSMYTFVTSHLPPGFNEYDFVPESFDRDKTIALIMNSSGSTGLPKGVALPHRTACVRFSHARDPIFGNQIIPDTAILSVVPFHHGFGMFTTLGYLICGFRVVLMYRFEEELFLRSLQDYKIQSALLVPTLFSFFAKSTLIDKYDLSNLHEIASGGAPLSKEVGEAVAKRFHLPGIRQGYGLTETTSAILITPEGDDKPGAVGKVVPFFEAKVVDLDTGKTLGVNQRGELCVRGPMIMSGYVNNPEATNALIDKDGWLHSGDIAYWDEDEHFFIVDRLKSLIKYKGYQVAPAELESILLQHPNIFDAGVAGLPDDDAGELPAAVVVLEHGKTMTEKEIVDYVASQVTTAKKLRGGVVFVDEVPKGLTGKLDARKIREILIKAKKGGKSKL
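Biochemical qHTS of compounds, final roughly 60 µM downward over six points, against 10 nM purified firefly luciferase using Km concentrations of substrates (10 uM D-luciferin, 10 uM ATP) in Tris acetate pH 7.5 buffer; luminescence output.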
NPC1 promoter act – activators of NPC1 promoter | Potency, µM (highest dose often 9.22 µM), most hits filed as activators | 320,000 compounds, 2.4% hits | Huh7 NPC1 promoter luciferase reporter, 24 h | AID 485313; further: nearly all actives have a fitted effect of over 60% in size
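Cells: Huh7 expressing luciferase under the NPC1 promoter, 1500/well. Seeded 2 h, compound added, incubated 24 h at 37 °C. Luciferase reagent, 10 min ambient, then luminescence.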
Rab9 prom act – activators of Rab9 promoter; Huh7 Rab9 promoter-luciferase reporter, luminescence, 24 h; Potency, µM (doses to about 9.22 µM), most hits filed as activators; 320,000 compounds, 2.8% hits; AID 485297; further: nearly all actives have a fitted effect of over 60% in size
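Luciferase signal after 10 min detection reagent at ambient indicates Rab9 promoter upregulation; stably transfected Huh7 cells were treated 24 h with compound in DMSO at 37 °C, 5% CO2.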
Luc counter – blocks Kinase-Glo luciferase, a counter-screen artifact | Kinase-Glo luciferase, ATP luminescence, 8 min | Potency, µM (series often up to 38.3 µM), usual class: inhibitors | 200,000 compounds, 0.28% hits; further: nearly all actives have a fitted effect of over 60% in size
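Substrate mix (final 50 mM imidazole pH 7.2, 50 mM KCl, 7 mM MgCl2, 10 uM ATP, 0.01% Tween 20, 0.05% BSA) plus pin-tool compound, then Kinase-Glo detection mix; 8 min ambient, luminescence read.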
Hits are given with their value; – = inactive; ? = inconclusive; · = no result shown; [ ] = another dose, or the depositor's remark. Most compounds without a hit are left out; they make up all but 7.3% or so of the library. The call rests on the fitted dose curve; in most records, active means well fitted curve in the direction sought with a large enough effect; inconclusive means small, poorly fitted or top-dose-only effect, or another doubt; inactive means no such curve, though single readings can be large; an effect the other way counts as inactive or inconclusive.

SMILES	SMN2 splice up	FLuc modulator	NPC1 promoter act	Rab9 prom act	Luc counter
O=C1c2ccccc2CCC1C(O)c1ccccn1 (centres undefined)	·	15.1µM	–	–	·
CC(=O)N1CCN(c2csc3ccc(Br)cc3c2=O)CC1	·	15µM	·	·	·
Cc1cc2nc(-c3ccc(=O)[nH]c3)n(Cc3ccccc3)c2cc1C	·	15µM	–	–	·
Cc1ccc(-n2nc3c(N4CCC(C(=O)NC5CCCCC5)CC4)nnc(C)c3c2C)cc1	·	–	·	·	·
O=C(/C(N=Nc1cccc(C(F)(F)F)c1)=C(/O)c1cccs1)C(F)(F)F	·	–	–	–	·
O=C1N/C(=C/c2ccc(N3CCOCC3)o2)C(=O)N1c1cccc(Cl)c1	–	21µM	–	?	–
Cc1nn(C)c(C)c1NC(=O)c1ccccc1NC(=O)Nc1ccccc1	·	17µM	–	–	·
Cc1cccc(NS(=O)(=O)c2cc(C(=O)O)ccc2Cl)c1	·	·	·	·	–
Cc1cc(C)cc(OCC(=O)Nc2cccc(C(=O)O)c2)c1	?	15µM	?	?	–
Cc1c(C(=O)N2CCc3ccccc32)oc2c1C(=O)CC(C)(C)C2	13µM	8.5µM	–	?	–
N#Cc1c(NC(=O)c2ccncc2)sc2c1CCC2	?	13µM	–	–	–
COc1cc(OC)cc(-c2nc(-c3cccc(C)c3)no2)c1	–	?	·	·	·
CN=C1S/C(=C\c2ccc(OCC(=O)OC)c(OC)c2)C(=O)N1C	·	16.9µM	–	–	·
CCc1ccc(-c2nc(CS(=O)CC(=O)NC3CC3)c(C)o2)cc1 (centres undefined)	·	?	–	–	·
Cc1ccccc1Nc1c(-c2ccc(O)cc2)nc2c(C)cccn12	–	?	·	·	·
Cc1ccc2c(Cl)c(C(=O)N/N=C/c3cccn3C)sc2c1	13µM	?	–	?	–
Cc1oc2ccc(O)c(CN(C)Cc3ccccc3)c2c1C(=O)Nc1ccccc1	–	–	·	·	·
CCOc1ccc2nc(SCC3CC3(Cl)Cl)[nH]c2c1 (centres undefined)	·	7.6µM	2.5µM	3.2µM	·
CCOc1ccc2[nH]c(C(=O)N/N=C/c3ccccc3OC)cc2c1	·	15.1µM	–	–	·
COC(=O)CSc1ncnc2c1sc1nc3c(cc12)COC(C)(C)C3	–	?	–	?	–
COc1ccc2c(=O)c(Oc3ccc(C(=O)O)cc3)c(C(F)(F)F)oc2c1	2.51µM	?	?	?	–
CCSc1ccc(-c2ccco2)nn1	–	?	–	–	–
Cc1ccc(CSC2=NC(C)(C)Nc3ccccc32)c(C)c1	·	–	·	·	·
Cc1ccccc1-c1ccc(C(=O)Nc2cccc(F)c2)o1	–	9.53µM	–	–	–
COC(=O)Cc1ccc(OCc2ccc(Cl)nc2)cc1	·	15.1µM	2.51µM	?	·
SMILES	SMN2 splice up	FLuc modulator	NPC1 promoter act	Rab9 prom act	Luc counter
CCOc1ccccc1C(=O)NC1(C(F)(F)F)C(=O)Nc2c1c(=O)[nH]c(=O)n2-c1ccccc1 (centres undefined)	–	?	·	·	·
Cc1ccc(-n2nc3ccc(NC(=O)/C=C/c4ccco4)cc3n2)cc1	14.1µM	?	?	?	–
CCS(=O)(=O)c1ncc(Cl)c(C(=O)N2CCN(c3ccc(OC)cc3)CC2)n1	?	–	·	·	·
O=C(CCCC(=O)OCC(=O)c1ccc(F)cc1)Nc1cc(C(F)(F)F)ccc1Cl	–	12µM	–	–	–
CS(=O)(=O)c1ccc2nc(NC(=O)c3ccc(NS(=O)(=O)c4cccc([N+](=O)[O-])c4)cc3)sc2c1	·	11µM	–	–	·
Cc1cccc(C(=O)Nc2ccc3c(c2)ncn3C)c1	·	9.53µM	1.58µM	1.26µM	·
COc1ccc(-c2ccc(SCC(=O)c3cccs3)nn2)cc1	13µM	11µM	–	–	–
CCC(C(=O)Nc1nnc2n1CCS2)c1ccccc1 (centres undefined)	·	–	·	·	·
COc1cc(Cl)c(C)cc1Nc1c2c(nc3ccccc13)CCC2	–	·	·	·	·
Cc1ccccc1NC(=O)Nc1ccccn1	·	–	?	?	·
CC(=O)c1cccc(OCc2cc(C(=O)N3C[C@H]4CC[C@H]3C4)no2)c1	·	9.5µM	2.5µM	2µM	·
COc1ccc(CCC(=O)NCc2ccc3c(c2)CCN3C(=O)c2cccc(C)c2)cc1	·	–	·	·	·
CC1=NN(c2ccccc2)C(=O)C1C=Nc1ccc(N(C)C)cc1 (centres undefined)	·	?	–	–	·
CC(C)c1ccc(CNc2ncccn2)cc1	·	13µM	?	?	·
C=CCNC(=O)/C=C/c1cccs1	–	–	–	–	–
O=C(Nc1ccc2c3c(cccc13)CC2)c1ccco1	·	17µM	–	–	·
CCC(C)NC(=O)CCC(=O)N1Cc2ccccc2Oc2ncccc21 (centres undefined)	·	–	·	·	·
CCOc1ccc2nc(NC(=O)CS(=O)(=O)c3ccc(C)cc3)sc2c1	–	21µM	–	–	–
CN(C)/C=C/C(=O)c1cnc(-c2ccccn2)s1	11µM	?	3.2µM	1.6µM	–
COc1ccc(Nc2nc(N)nc(CSc3nccn3C)n2)cc1	·	21µM	1.4µM	1.8µM	–
COc1ccc2ccc3c(c2c1)N=CC1(O3)N(C)c2ccccc2C1(C)C (centres undefined)	–	–	–	–	–
COc1ccc2nc(SCC(=O)Nc3ccccc3)[nH]c2c1	–	–	–	–	–
CC(=O)Nc1ccc(NC2=CC(=O)c3ccccc3C2=O)cc1	·	?	?	2µM	·
CCCCNc1nc2c(S(=O)(=O)c3ccc(C)cc3)nnn2c2ccsc12	·	–	·	·	·
O=C(NC(=S)Nc1cccnc1Cl)c1ccco1	–	15.1µM	–	?	–
SMILES	SMN2 splice up	FLuc modulator	NPC1 promoter act	Rab9 prom act	Luc counter
O=C(CCCN1C(=O)/C(=C\c2cccs2)SC1=S)Nc1ccc(C(=O)O)cc1	–	?	–	–	–
Cc1ccc2nc(SC(C)C(=O)N3CCCC3)[nH]c2c1 (centres undefined)	11.2µM	?	–	?	–
COc1ccc2nc(NNC(=O)COc3ccccc3)sc2c1	–	–	–	–	–
CCOc1ccc(NC(=O)CN(Cc2ccccc2)S(=O)(=O)c2ccc3nc(C)sc3c2)cc1	·	–	·	·	·
Cc1nc2c(c(C)c1CCC(=O)NCc1ccc(Cl)cc1)c(=O)n(C)c(=O)n2C	–	–	·	·	·
c1ccc(CSc2ncnc3c2cnn3-c2ccccc2)cc1	22µM	12µM	?	?	–
Cc1ccc(Oc2cnc3ccccc3n2)cc1	–	12µM	?	?	–
CC(=O)c1sc(Nc2nc(C)cc(C)n2)nc1C	–	–	–	–[1.84 µM]	–
Cc1c(Cl)cccc1-c1ccc(/C=C(\C#N)c2nc3ccccc3[nH]2)o1	–	?	·	·	·
